# From PubChem BioAssay (EPA / NIEHS)
# “And” between values parts separate entries of the source, which are not always exact repeats. Identical values can stand only once. A structure can be active in one record and inactive in another. The source made the active and inactive calls. The calls were made as follows: active = hit-call score of the fitted dose curve at least 0.9, where 1 is the maximum; inactive = score below 0.9.
# What was measured:
# [1] = ATG_CRE_CIS: Attagene CIS-FACTORIAL HepG2 Assay for human cAMP Responsive Element (CRE) binding protein 3 (AID 2282926); conditions: HepG2 CRE cis-reporter, Attagene multiplexed mRNA; actives raise or lower the signal
# Method in brief: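 Human liver HepG2, transient MRTU transfection, 24 h compound exposure. Total RNA → oligo(dT) RT → PCR → 6-FAM primer extension → HpaI cut → CE. Activity called both directions vs DMSO.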
# [2] = target: CCAAT/enhancer-binding protein beta (Homo sapiens) (UniProt P17676); test: ATG_C_EBP_CIS: Attagene CIS-FACTORIAL HepG2 Assay for human CCAAT/Enhancer Binding Protein (C/EBP) beta (AID 2282927); conditions: HepG2 Attagene cis-factorial transcription factor reporter; actives raise or lower the signal
# Sequence of CCAAT/enhancer-binding protein beta (Homo sapiens) (P17676 whole entry, looked up): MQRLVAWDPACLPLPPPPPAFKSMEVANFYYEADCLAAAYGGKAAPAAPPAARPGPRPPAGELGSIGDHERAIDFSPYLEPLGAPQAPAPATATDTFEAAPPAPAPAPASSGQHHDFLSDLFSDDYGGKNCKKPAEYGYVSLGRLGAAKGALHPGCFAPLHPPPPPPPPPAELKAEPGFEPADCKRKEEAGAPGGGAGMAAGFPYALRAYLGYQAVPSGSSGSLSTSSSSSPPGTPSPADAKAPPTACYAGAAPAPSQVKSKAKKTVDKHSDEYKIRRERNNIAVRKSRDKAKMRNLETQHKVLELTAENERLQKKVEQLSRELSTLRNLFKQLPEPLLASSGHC
# Method in brief: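 HepG2 transiently transfected with multiplexed reporter units under cis-regulatory promoters reporting endogenous C/EBPb activity. After 24 h exposure, reporter mRNA assayed by RT-PCR, fluorescent labelling, HpaI digestion and capillary electrophoresis; bidirectional fitting versus DMSO.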
# [3] = ATG_CMV_CIS: Attagene CIS-FACTORIAL HepG2 Assay for human CMV (Internal Marker) (AID 2282928); conditions: HepG2 CMV promoter reporter, transcription factor profiling; actives raise or lower the signal;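 also: endpoint acts as a background internal control marker rather than a target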
# Method in brief: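 HepG2 cells transiently transfected with multiple cis-regulated reporter units; 24 h compound exposure. Reporter mRNA quantified by RT-PCR, 6-FAM primer-extension labeling, HpaI digestion and capillary electrophoresis; bidirectional fitting against DMSO baseline.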
# [4] = ATG_DR4_LXR_CIS: Attagene CIS-FACTORIAL HepG2 Assay for human Liver X Receptor (LXR), DR4 submotif (AID 2282929); conditions: HepG2 Attagene DR4 cis-reporter, mRNA transcription; actives raise or lower the signal
# Method in brief: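 HepG2 cells were transiently transfected with multiple cis-regulated reporter units and dosed for 24 hours. The DR4 reporter mRNA was quantified by RT-PCR, 6-FAM labelling and capillary electrophoresis. Bidirectional fits used DMSO as baseline.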
# [5] = target: Aryl hydrocarbon receptor (Homo sapiens) (UniProt P35869); test: ATG_Ahr_CIS: Attagene CIS-FACTORIAL HepG2 Assay for human Aryl Hydrocarbon Receptor (Ahr) (AID 2282930); conditions: HepG2 AhR cis-factorial reporter transcription; actives raise or lower the signal
# Sequence of Aryl hydrocarbon receptor (Homo sapiens) (P35869 whole entry, looked up): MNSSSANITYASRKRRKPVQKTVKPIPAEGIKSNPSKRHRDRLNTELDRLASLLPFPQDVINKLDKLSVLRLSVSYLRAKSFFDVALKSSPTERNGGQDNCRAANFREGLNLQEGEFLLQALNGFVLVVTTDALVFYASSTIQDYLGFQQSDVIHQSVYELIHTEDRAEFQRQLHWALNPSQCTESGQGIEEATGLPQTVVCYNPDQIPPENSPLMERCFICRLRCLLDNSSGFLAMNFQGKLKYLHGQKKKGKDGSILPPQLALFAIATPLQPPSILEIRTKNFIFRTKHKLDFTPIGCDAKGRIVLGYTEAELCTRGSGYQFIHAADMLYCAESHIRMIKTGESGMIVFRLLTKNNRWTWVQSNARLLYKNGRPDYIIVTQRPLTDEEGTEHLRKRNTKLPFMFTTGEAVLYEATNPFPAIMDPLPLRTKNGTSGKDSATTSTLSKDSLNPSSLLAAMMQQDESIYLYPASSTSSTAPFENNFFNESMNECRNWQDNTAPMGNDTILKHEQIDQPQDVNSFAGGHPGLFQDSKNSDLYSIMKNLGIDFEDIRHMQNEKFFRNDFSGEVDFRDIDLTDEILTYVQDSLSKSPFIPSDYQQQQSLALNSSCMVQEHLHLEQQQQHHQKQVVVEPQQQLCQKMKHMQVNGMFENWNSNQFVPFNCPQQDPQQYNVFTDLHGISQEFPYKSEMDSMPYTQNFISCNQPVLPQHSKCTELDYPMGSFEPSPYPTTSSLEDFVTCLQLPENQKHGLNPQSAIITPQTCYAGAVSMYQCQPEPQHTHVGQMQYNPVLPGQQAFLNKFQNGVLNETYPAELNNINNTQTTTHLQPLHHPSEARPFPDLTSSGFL
# Method in brief: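 HepG2 cells transiently transfected with cis-element-driven multiplexed reporter units; endogenous AhR activity read as reporter mRNA 24 h after dosing, via RT-PCR, 6-FAM labelling, HpaI digestion and capillary electrophoresis. Bidirectional fit relative to DMSO.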
# [6] = ATG_AP_1_CIS: Attagene CIS-FACTORIAL HepG2 Assay for human Activator Protein 1 (AP-1) (AID 2282931); conditions: HepG2 Attagene cis-factorial AP-1 reporter mRNA; actives raise or lower the signal
# Method in brief: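 HepG2 cells transiently transfected with cis-element-driven reporter transcription units, dosed for 24 hours. Reporter mRNA measured by RT-PCR, 6-FAM labelling, HpaI digestion and capillary electrophoresis. Bidirectional fitting against DMSO baseline.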
# [7] = ATG_AP_2_CIS: Attagene CIS-FACTORIAL HepG2 Assay for human Activator Protein 2 (AP-2) (AID 2282932); conditions: HepG2 AP-2 cis-reporter, Attagene transcription factor profiling; actives raise or lower the signal
# Method in brief: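 Multiplexed mRNA reporter assay in HepG2: cis-regulated units report endogenous factor activity after 24 h treatment. Fluorescence from capillary electrophoresis of RT-PCR products gives the signal, with DMSO as baseline.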
# [8] = ATG_BRE_CIS: Attagene CIS-FACTORIAL HepG2 Assay for human Bone Morphogenetic Protein (BMP) Response Element (BRE) (AID 2282933); conditions: HepG2 BMP response element reporter, Attagene transcription factor profiling; actives raise or lower the signal
# Method in brief: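 A HepG2 multiplex reporter system measured inducible reporter mRNA 24 h post-dosing. Detection: RT-PCR, 6-FAM primer extension, HpaI digestion, capillary electrophoresis. Activity fitted bidirectionally relative to DMSO.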
# [9] = target: Retinoic acid receptor alpha (Homo sapiens) (UniProt P10276); test: ATG_DR5_RAR_CIS: Attagene CIS-FACTORIAL HepG2 Assay for human Retinoic Acid Receptor Alpha (RARE), DR5 submotif (AID 2282934); conditions: HepG2 Attagene cis-factorial RARE DR5 reporter, mRNA; actives raise or lower the signal;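 as to AC50: reporter responds to endogenous RAR alpha beta and gamma in HepG2 not RARA alone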
# Sequence of Retinoic acid receptor alpha (Homo sapiens) (P10276 whole entry, looked up): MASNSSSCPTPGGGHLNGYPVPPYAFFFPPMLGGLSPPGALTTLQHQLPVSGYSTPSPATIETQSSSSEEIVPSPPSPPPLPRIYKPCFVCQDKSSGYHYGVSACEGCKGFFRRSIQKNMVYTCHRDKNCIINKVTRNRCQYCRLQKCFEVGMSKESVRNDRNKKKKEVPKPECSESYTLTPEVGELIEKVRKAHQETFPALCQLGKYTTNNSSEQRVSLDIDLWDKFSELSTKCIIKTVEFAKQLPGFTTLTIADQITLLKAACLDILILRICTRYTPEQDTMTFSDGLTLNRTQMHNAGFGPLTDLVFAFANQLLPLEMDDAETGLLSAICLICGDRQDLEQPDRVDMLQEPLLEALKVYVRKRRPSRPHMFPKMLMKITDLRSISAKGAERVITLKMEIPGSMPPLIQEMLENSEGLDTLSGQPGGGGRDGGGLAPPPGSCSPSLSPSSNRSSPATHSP
# Method in brief: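 HepG2 cells transiently transfected with multiplexed reporter units; DR5 cis-element drives reporter through endogenous transcription factors. After 24 h dosing, reporter mRNA quantified by RT-PCR, fluorescent labeling, HpaI digestion and capillary electrophoresis; bidirectional fitting versus DMSO.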
# [10] = target: Transcription factor E2F1 (Homo sapiens) (UniProt Q01094); test: ATG_E2F_CIS: Attagene CIS-FACTORIAL HepG2 Assay for human E2F Transcription Factor 1 (AID 2282935); conditions: HepG2 Attagene cis-reporter, E2F reporter RNA transcripts; actives raise or lower the signal
# Sequence of Transcription factor E2F1 (Homo sapiens) (Q01094 whole entry, looked up): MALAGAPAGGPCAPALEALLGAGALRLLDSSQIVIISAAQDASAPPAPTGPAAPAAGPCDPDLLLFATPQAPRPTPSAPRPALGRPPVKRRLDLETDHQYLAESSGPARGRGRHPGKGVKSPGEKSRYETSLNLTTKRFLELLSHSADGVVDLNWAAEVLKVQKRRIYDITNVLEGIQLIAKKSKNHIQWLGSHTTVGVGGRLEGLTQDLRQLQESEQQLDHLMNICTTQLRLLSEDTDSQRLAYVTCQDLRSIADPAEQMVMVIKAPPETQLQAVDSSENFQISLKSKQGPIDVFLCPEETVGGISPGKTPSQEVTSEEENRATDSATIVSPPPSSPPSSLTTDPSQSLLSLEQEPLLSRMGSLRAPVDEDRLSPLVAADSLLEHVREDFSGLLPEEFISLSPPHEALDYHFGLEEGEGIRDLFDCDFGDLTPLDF
# Method in brief: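 Measures reporter transcript levels via RT-PCR with capillary electrophoresis detection in HepG2 cells harboring cis-regulated reporter units; 24 h post-dose; bidirectional curve fitting with DMSO as baseline.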
compound,measurement,setting,value
NCc1cccc(C2CCN(C(=O)c3ccc(C#Cc4ccccc4F)o3)CC2)c1,AC50,[1],11 µM (active)
same,AC50,[2],11 µM (active)
same,AC50,[3],11 µM (active)
same,outcome,[4],inactive
same,outcome,[5],inactive
same,AC50,[6],11 µM (active)
same,outcome,[7],inactive
same,outcome,[8],inactive
same,outcome,[9],inactive
same,outcome,[10],inactive
COCC(C)OCC(C)OCC(C)O (centres undefined),outcome,[1],inactive
same,outcome,[2],inactive
same,outcome,[3],inactive
same,outcome,[4],inactive
same,outcome,[5],inactive
same,outcome,[6],inactive
same,outcome,[7],inactive
same,outcome,[8],inactive
same,outcome,[9],inactive
same,outcome,[10],inactive
NC(=O)c1nc(-c2cccc(-c3cc(F)ccc3OCC(F)(F)C(F)(F)F)c2)n[nH]1,AC50,[1],27.7 µM (active)
same,outcome,[2],inactive
same,AC50,[3],12.1 µM (active)
same,AC50,[4],44.4 µM (active)
same,outcome,[5],inactive
same,AC50,[6],24 µM (active)
same,outcome,[7],inactive
same,AC50,[8],19.8 µM (active)
same,outcome,[9],inactive
same,AC50,[10],16.8 µM (active)
Cc1cc(F)ccc1-c1cc(N2CC[C@@H](O)[C@H]2CO)ncc1N(C)C(=O)C(C)(C)c1cc(C(F)(F)F)cc(C(F)(F)F)c1,outcome,[1],inactive
same,outcome,[2],inactive
same,outcome,[3],inactive
same,outcome,[4],inactive
same,outcome,[5],inactive
same,outcome,[6],inactive
same,outcome,[7],inactive
same,outcome,[8],inactive
same,outcome,[9],inactive
same,outcome,[10],inactive
OC12N=C(c3ccccc3)SC1Cc1cc(Cl)ccc12 (centres undefined),outcome,[1],inactive
same,outcome,[2],inactive
same,outcome,[3],inactive
same,outcome,[4],inactive
same,AC50,[5],2.32 µM (active)
same,AC50,[6],3.8 µM (active)
same,outcome,[7],inactive
same,outcome,[8],inactive
same,outcome,[9],inactive
same,outcome,[10],inactive
Cc1occc1C(=O)Nc1ccc(C(=O)N2CCC(F)(F)/C(=C\C(=O)N3CCC(N4CCCCC4)CC3)c3ccccc32)cc1,outcome,[1],inactive
same,outcome,[2],inactive
same,outcome,[3],inactive
same,AC50,[4],50.3 µM (active)
same,outcome,[6],inactive
same,outcome,[7],inactive
same,AC50,[8],13.2 µM (active)
same,outcome,[9],inactive
same,outcome,[10],inactive
CCCCCCCCN(C)CCCCCCCC,outcome,[1],inactive
same,outcome,[2],inactive
same,outcome,[3],inactive
same,outcome,[4],inactive
same,outcome,[6],inactive
same,outcome,[7],inactive
same,outcome,[8],inactive
same,outcome,[9],inactive
same,outcome,[10],inactive
C[C@]12CC[C@@H]3c4ccc(O)cc4CC[C@H]3[C@@H]1CCC2=O,outcome,[1],inactive
same,outcome,[2],inactive
same,outcome,[3],inactive
same,outcome,[4],inactive
same,AC50,[6],24.5 µM (active)
same,outcome,[6],inactive
same,outcome,[7],inactive
same,outcome,[8],inactive
same,outcome,[10],inactive
CCN(Cc1cccc(S(=O)(=O)O)c1)c1ccc(C(=C2C=CC(=[N+](CC)Cc3cccc(S(=O)(=O)O)c3)C=C2)c2ccccc2S(=O)(=O)[O-])cc1,outcome,[1],inactive
same,outcome,[2],inactive
same,outcome,[3],inactive
same,outcome,[4],inactive
same,outcome,[6],inactive
same,outcome,[7],inactive
same,outcome,[8],inactive
same,outcome,[9],inactive
same,outcome,[10],inactive
Cc1cc2c(cc1C(F)(F)F)N(C(=O)Nc1ccc(Oc3cccnc3C)nc1)CC2,outcome,[1],inactive
same,outcome,[2],inactive
same,outcome,[3],inactive
same,outcome,[4],inactive
same,outcome,[6],inactive
same,outcome,[7],inactive
same,outcome,[8],inactive
same,AC50,[9],0.967 µM (active)
same,outcome,[10],inactive
CC(=O)N1CCN(c2ccc(OC[C@H]3CO[C@](Cn4ccnc4)(c4ccc(Cl)cc4Cl)O3)cc2)CC1,AC50,[1],20.7 µM (active)
same,outcome,[2],inactive
same,AC50,[3],44.4 µM (active)
same,AC50,[4],43.9 µM (active)
same,AC50,[6],43.5 µM (active)
same,outcome,[7],inactive
same,AC50,[8],28.6 µM (active)
same,outcome,[9],inactive
same,outcome,[10],inactive
CC(O)CC(C)(C)O (centres undefined),outcome,[1],inactive
same,outcome,[2],inactive
same,outcome,[3],inactive
same,outcome,[4],inactive
same,outcome,[6],inactive
same,AC50,[7],12.5 nM (active)
same,outcome,[7],inactive
same,outcome,[8],inactive
same,outcome,[9],inactive
same,outcome,[10],inactive
CC1(C)NC(=O)N(c2ccc([N+](=O)[O-])c(C(F)(F)F)c2)C1=O,AC50,[1],0.00911 µM (active)
same,outcome,[1],inactive
same,outcome,[2],inactive
same,outcome,[3],inactive
same,outcome,[4],inactive
same,AC50,[6],39.2 µM (active)
same,outcome,[6],inactive
same,outcome,[7],inactive
same,outcome,[8],inactive
same,AC50,[9],0.083 µM (active)
same,outcome,[9],inactive
same,outcome,[10],inactive
O=c1c(-c2ccc(O)cc2)coc2cc(O)cc(O)c12,AC50,[1],27.5 µM (active) and 50.6 µM (active)
same,outcome,[1],inactive
same,AC50,[3],19.1 µM (active) [middle of 4 runs]
same,AC50,[4],7.13 µM (active) and 4.78 µM (active)
same,outcome,[4],inactive
same,outcome,[6],inactive
same,AC50,[7],29.8 µM (active) and 52.6 µM (active)
same,outcome,[7],inactive
same,outcome,[8],inactive
same,AC50,[9],62.3 µM (active)
same,outcome,[9],inactive
same,outcome,[10],inactive
CCCC(=O)OCCC(C)C,outcome,[1],inactive
same,outcome,[2],inactive
same,outcome,[3],inactive
same,outcome,[4],inactive
same,outcome,[6],inactive
same,outcome,[7],inactive
same,outcome,[8],inactive
same,outcome,[9],inactive
same,outcome,[10],inactive
CC(C)(C)c1cc(/C=C2\SC(N)=NC2=O)cc(C(C)(C)C)c1O,AC50,[1],18.9 µM (active)
same,outcome,[2],inactive
same,AC50,[3],4.67 µM (active)
same,AC50,[4],6.65 µM (active)
same,AC50,[6],20.2 µM (active)
same,outcome,[7],inactive
same,outcome,[8],inactive
same,outcome,[9],inactive
same,outcome,[10],inactive
Cc1c2ccccc2c(C)c2c1ccc1ccccc12,outcome,[1],inactive
same,outcome,[2],inactive
same,AC50,[3],33.1 µM (active)
same,AC50,[4],10.4 µM (active)
same,AC50,[6],25.5 µM (active)
same,outcome,[7],inactive
same,AC50,[8],14.6 µM (active)
same,AC50,[9],53.3 µM (active)
same,outcome,[10],inactive
COc1cc(C(=O)NC2CCN(C)CC2)ccc1Nc1ncc2c(n1)N(C1CCCC1)CC(F)(F)C(=O)N2C,AC50,[1],0.933 µM (active)
same,AC50,[2],0.472 µM (active)
same,outcome,[3],inactive
same,AC50,[4],5.99 µM (active)
same,AC50,[6],5.06 µM (active)
same,AC50,[7],890 nM (active)
same,outcome,[8],inactive
same,AC50,[9],0.51 µM (active)
same,outcome,[10],inactive
